# Only some compounds are listed: those with a hit (about 6% of all), similar ones and a draw of the others.
# BCR signal inh – qHTS Assay to Find Inhibitors of Chronic Active B-Cell Receptor Signaling; ABC-DLBCL IkBa-CBG/CBR reporter, luminescence ratio, 4 h; Potency, µM (series often up to 46.1 µM), usual class: inhibitors; 0.05% of 340,000 active; active means well fitted inhibition curve with a large enough effect in the signal ratio, with a control signal flat, not every such curve was filed as active; inconclusive means small, poorly fitted or top-dose-only effect, or effect the other way, or a change in a side signal; the % refers to the signal ratio
#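 TMD8 human ABC-DLBCL cells with doxycycline-inducible IκBα–green luciferase fusion and unfused red luciferase, in 0.5% FBS medium; compounds up to 46 uM, 4 h at 37C. Green/red luminescence ratio, filter-overlap corrected, fitted to concentration-response curves.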
# DRD3 antagonist – qHTS of D3 Dopamine Receptor Antagonist: qHTS | max response, negative = inhibition, % | 2.5% of 360,000 active | D3R cells, DiscoveRx beta-arrestin luminescence, antagonist mode; stronger effect = lower value | D(3) dopamine receptor (Homo sapiens), P35462 | AID 652054, 2013; in the data active means max response below about -50%; inconclusive means no clear call, values can overlap the other calls
# Target sequence (P35462 whole entry, looked up): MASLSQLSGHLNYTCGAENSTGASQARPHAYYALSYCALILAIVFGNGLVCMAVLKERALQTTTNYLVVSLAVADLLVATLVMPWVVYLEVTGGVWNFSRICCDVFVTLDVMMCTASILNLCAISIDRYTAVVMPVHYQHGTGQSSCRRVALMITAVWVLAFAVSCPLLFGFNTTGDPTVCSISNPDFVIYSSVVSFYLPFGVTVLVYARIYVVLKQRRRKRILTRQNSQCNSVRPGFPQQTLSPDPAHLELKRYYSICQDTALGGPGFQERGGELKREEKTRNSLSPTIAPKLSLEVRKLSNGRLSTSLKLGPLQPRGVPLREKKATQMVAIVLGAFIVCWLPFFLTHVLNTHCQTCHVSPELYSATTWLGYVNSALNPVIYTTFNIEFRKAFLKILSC
#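 Cells expressing the human receptor were seeded at 1500 cells/well, incubated overnight at 37 degrees C in 5% CO2, then exposed to library compounds with dopamine controls for 90 minutes at 37 degrees C before luminescent detection.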
# D1 potentiator – Potentiators of Human D1 Dopamine Receptor: qHTS | D(1A) dopamine receptor (Homo sapiens), P21728 | HEK293 TREx D1 cells, calcium flux, dopamine EC20 potentiation | potentiation, % at 10 µM | 0.036% of 360,000 active | AID 504651, 2011; in the data active means potentiation above about 30%
# D1 antag – Antagonist of Human D 1 Dopamine Receptor: qHTS. D(1A) dopamine receptor (Homo sapiens), P21728. HEK293 TREx D1 cells, calcium flux, dopamine EC80; stronger effect = lower value. activity change, negative = inhibition, % at 10 µM. 3.2% of 360,000 active. AID 504652, 2011; in the data active means activity change below about -30%
#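 Allosteric or orthosteric antagonism assessed as attenuation of the calcium response to EC80 dopamine, added 180 s after compound, in induced HEK293 Trex D1 cells loaded with no-wash calcium dye.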
# DRD3 agonist – qHTS of D3 Dopamine Receptor Agonist: qHTS. D(3) dopamine receptor (Homo sapiens), P35462. D3R DiscoveRx beta-arrestin cells, luminescence, 90 min. max activation, %. 0.58% of 410,000 active. AID 652048, 2013; in the data active means max activation above about 30%
#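 Agonist-mode cell screen: cells plated at 1500/well and incubated overnight at 37 °C, then exposed to library compounds for 90 min at 37 °C. Detection reagent was added for 30–60 min at room temperature, and luminescence was read.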
# D1 agonist – Allosteric Agonists of the Human D1 Dopamine Receptor: qHTS. activation, % at 2 µM. 1% of 360,000 active. HEK293 T-REx D1 cells, calcium flux, agonist mode. D(1A) dopamine receptor (Homo sapiens), P21728; in the data active means activation above about 30%
#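 Tetracycline-induced HEK293 TREx D1 cells, force-coupled to calcium signalling, were dye-loaded with a no-wash calcium kit. Compound was pin-added after a 10 s baseline. Fluorescence was read kinetically at 1 cycle/s for 180 s, with calcium rises flagged as agonism.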
# A number is an active result; – = inactive; ? = inconclusive; · = no result shown.
SMILES,BCR signal inh,DRD3 antagonist,D1 potentiator,D1 antag,DRD3 agonist,D1 agonist
O=C(c1ccccc1F)N1CCN(Cc2ccc3c(c2)OCO3)CC1,–,-67,–,–,–,–
Cc1ccc(/C=N/Nc2cc(C)nc(NCc3ccccc3)n2)cc1,?,–,–,–,–,–
COc1ccc(-n2c(=O)c(CCC(=O)N3CCN(c4cccc(OC)c4)CC3)nc3ccccc32)cc1,·,–,·,·,–,·
Cc1ccc(-n2ncc3c(NCCCc4ccccc4)ncnc32)cc1,–,·,–,–,–,–
CC(=O)/C(=N\Nc1ccccc1)Sc1nnc(-c2ccccc2)n1-c1ccccc1,–,-97,–,–,–,–
CSc1nsc(NC(=O)Cc2ccccc2)n1,?,–,–,–,–,–
COC(=O)c1ccc(OCC(O)CN2CCN(C(=O)c3ccco3)CC2)cc1 (stereo unspecified),–,–,–,–,–,–
O=c1ccn([C@@H]2O[C@H](CNCc3cccc4c3sc3ccccc34)[C@@H](O)[C@H]2O)c(=O)[nH]1,·,–,·,·,–,·
CCc1cccc(C)c1NS(=O)(=O)c1ccc2c(c1)NC(=O)C(C)C(=O)N2 (stereo unspecified),–,·,–,–,–,–
O=[N+]([O-])c1ccc(NC2CCCC2)cc1,?,–,–,–,–,–
CCn1c(O)c(N=NC2=NC(=O)CS2)c2ccccc21,–,-79,–,–,–,–
N#CC(=C1C=C(Br)C(=NO)C=C1Cl)c1ccc(Cl)cc1,·,–,·,·,–,·
COc1ccc(OC)c(CN2C(=O)c3ccccc3C2c2nnnn2-c2ccc3c(c2)OCCO3)c1 (stereo unspecified),·,?,·,·,–,·
Cc1nc(-n2nc(C)c(CCC(C)C)c2C)sc1C(=O)Nc1cccc(Cl)c1C,·,·,–,–,–,–
COc1ccccc1N1CCN(C(=O)c2ccc3ncsc3c2)CC1,·,–,·,·,–,·
O=C(NCc1ccccc1Cl)c1ccc2oc(=O)n(Cc3ccccc3)c2c1,·,·,–,-32.7,–,–
COC(=O)C1=NN(c2ccc(C)cc2)C2C(=O)N(c3ccccc3OC)C(=O)C12 (stereo unspecified),–,–,–,–,–,–
Cc1ccnc(SCc2ccc([N+](=O)[O-])cc2)n1,?,-57.4,–,–,–,–
O=C(Nc1ccccc1)c1ccc(-c2ccccc2)s1,?,–,–,–,–,51
CCCCn1c(NC(=O)c2ccccc2Cl)c(C#N)c2nc3ccccc3nc21,–,?,–,-39,–,–
C[C@@]12C(=O)N(CCO)CC(=O)N1[C@H](/C=C/c1ccccc1)[C@@H]1C(=O)N(c3ccccc3)C(=O)[C@@H]12,?,-59,–,–,–,–
O=C(NCCN1CCc2ccccc2C1)Nc1ccc(F)cc1,–,-77.2,–,–,–,–
Cc1ccc(CNC(=O)C2CCN(S(=O)(=O)N3CCOCC3)CC2)cc1,–,–,–,–,40,–
O=C(O)CCCN1C(=O)NC2NC(=O)NC21 (stereo unspecified),–,–,–,-31,–,–
C=CCC(NCc1ccccc1)c1ccco1 (stereo unspecified),·,–,–,-57,–,–
SMILES,BCR signal inh,DRD3 antagonist,D1 potentiator,D1 antag,DRD3 agonist,D1 agonist
NNC(=O)/C(=C/c1cccs1)NC(=O)c1ccccc1Cl,11µM,–,–,–,–,–
COc1ccc(S(=O)(=O)Cc2ccc(C(=O)NCc3ccc(C)cc3)o2)cc1,–,–,–,–,–,–
Cc1cccc(C)c1NC(=O)C1=C(O)c2ccccc2N(C)S1(=O)=O,–,-52,–,–,–,–
CCC(C)NC(=O)c1ccc2nc(Cc3ccc(OC)cc3)oc2c1 (stereo unspecified),–,–,–,–,–,–
COc1cc(CN2CCN(C(c3ccccc3)c3ccccc3)CC2)cc(OC)c1OC,?,-85,–,-52,–,–
COc1ccccc1N1CCN(S(=O)(=O)c2ccccc2F)CC1,–,–,–,-32,–,–
CC(C)CN1C(=O)C(=O)N(CC(=O)NC2CCCc3ccccc32)C1=O (stereo unspecified),–,–,–,–,–,–
O=C(Nc1ccc(OCC(F)(F)C(F)F)cc1)c1ccncc1,?,–,–,-31.8,–,–
CC1=C(C(=O)N2CCCCCC2)CC(CC(=O)NCc2cccs2)C(=O)N1Cc1ccccc1 (stereo unspecified),·,–,·,·,–,·
Cn1c(=O)c2c(nc(SCCN3CCCCC3)n2Cc2ccc(Cl)cc2)n(C)c1=O,–,-51.3,–,–,–,–
O=C(Nc1ccc(Cl)cc1)Nc1ccccc1NS(=O)(=O)c1cccs1,–,–,–,-33,–,–
COc1ccc(-c2ccc3oc(-c4ccsc4)c(-c4ccc(OC)cc4)c3c2)cc1,·,–,·,·,–,·
COC(=O)c1ccc(C(=O)OC)c(NC(=O)c2cc3nc(-c4ccc(C)cc4)cc(C(F)(F)F)n3n2)c1,·,·,–,–,–,–
COc1ccc(CCNc2ncnc3c2cnn3-c2ccc(F)cc2)cc1,–,·,–,-38.1,–,–
O=C(CCSCc1ccc(Cl)cc1)NCc1ccc(F)cc1Cl,?,·,–,-33,–,–
CCCCc1ccc(NC(=O)OC)cc1,–,–,–,–,–,82
C/C=C(\C)CN1CCN(c2ccccc2F)CC1,–,–,–,–,–,–
OC(CNCCc1ccc(C(F)(F)F)cc1)COc1cccc2ccccc12 (stereo unspecified),–,–,–,–,–,42.1
Cc1ccc(C2=NC(c3ccc(F)cc3)=Nc3ccc(C)cc3N2)cc1,·,·,–,-40.0,–,–
Cc1ccc(C)c(Cn2c(=O)n(CC3CCC(C(=O)N4CCOCC4)CC3)c(=O)c3sccc32)c1 (stereo unspecified),·,·,–,–,–,–

# Screens (PubChem)
